# Reference: PubChem BioAssay
# “And” between values parts separate entries of the source, which are not always exact repeats. Identical values can stand only once. The source made the active and inactive calls.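 Rule for the calls, unless noted: active = compounds whose cell count with miR-34 switched on is under 0.7 times the count with it off; inactive = the rest.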
# Experiments:
# [1] = sensitizers of A549 cells to miR-34 induction, primary screen, imaging, A549 dox-inducible miR-34, nuclei and caspase counts (AID 1347080); details: A549 miR-34 inducible, Hoechst nuclei count, 48 h; note: test concentration not given here
# [2] = survival rescue of mitochondrial mutant cells in low glucose, primary screen, MELAS cybrids, Rieske KO mouse fibroblasts, CellTiter-Glo (AID 1508586;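 active = mean z-score across replicates of 1.96 or higher in either the MELAS or the Rieske mutant cell line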;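 note: test concentration not given here; z relative to plate mean and SD of compound and empty wells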)
# [3] = viability rescue of complex I mutant cybrids, primary screen, cell-based, galactose medium, ATP luminescence (AID 1645843;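 active = z-score of at least 1.8 in each of two replicates, scored against plate mean and spread of sample wells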;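 note: positive z means more ATP and so rescue of galactose-driven cybrid death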); details: complex I mutant cybrid cells, 72 h, stronger effect = higher value
# [4] = stronger effect = lower value, cell number ratio, induced over uninduced
# [5] = measured here: relative caspase fold change +Dox/-Dox
# [6] = measured here: total cells with miR-34 induction, stronger effect = lower value
# [7] = measured here: total cells without miR-34 induction
# [8] = MELAS cybrid survival, CellTiter-Glo 48 h, stronger effect = higher value
# [9] = Rieske KO mouse fibroblast survival, CellTiter-Glo 72 h
SMILES,"fold change [1, 4]","fold change [1, 5]","cell count [1, 6]","cell count [1, 7]","z-score [2, 8]","z-score [2, 9]",z-score [3]
COc1ccc2c(c1)CCN(C(=O)Nc1n[nH]c(-c3ccco3)n1)C2,0.87 (inactive),1.45,7950,9130,0.18,3.56,0.245 (inactive)
NC(=O)c1ccccc1-c1cccc2ccccc12,0.84 (inactive),1.62,7950,9470,-0.37 (inactive),0.135,-0.38 (inactive)
COc1ccccc1Cn1ncc2[nH]c(-c3ccccc3OC)nc21,0.835 (inactive),1.7,7580,9090,-0.341 (inactive),-0.0244,2.62 (active)
COc1nc2ccccc2cc1-c1nnc2ccccn12,0.94 (inactive),1.24,7160,7610,-0.729 (inactive),-1.23,-0.505 (inactive)
COc1cc(N=C(N)N=C(N)N)cc(OC)c1,0.901 (inactive),0.269,8210,9120,0.825 (inactive),-0.341,0.61 (inactive)
Cc1cc(NC(=O)Cn2ccc(-c3ncnn3C)n2)n(C2CCCCC2)n1,0.953 (inactive),1.19,9860,10400,0.129 (inactive),-0.435,-0.55 (inactive)
Cc1nc(NC(=O)NCc2cccc(C(F)(F)F)c2)nn1C,0.922 (inactive),1.12,9110,9880,0.0413 (inactive),1.4,0.45 (inactive)
COCC1CCCN(Cc2cccc(-c3nc(-c4cccnc4)cc(=O)[nH]3)c2)C1 (configuration not stated),0.935 (inactive),1.11,8420,9010,-0.479 (inactive),0.644,0.175 (inactive)
Cc1ccc2c(C(=O)N3C[C@H]4CC[C@H]3C4)cc(-c3cnn(C(C)(C)C)c3)nc2c1,0.854 (inactive),1.66,6940,8130,-0.72 (inactive),0.542,1.56 (inactive)
COc1ccc(CN2CCN(c3cc(C)nc(N)n3)CC2=O)cc1,0.879 (inactive),1.5,8130,9240,0.162 (inactive),0.559,-0.615 (inactive)
CC(C)(C)c1cn(C2CCN(C(=O)c3cnc4ccccc4n3)CC2)nn1,0.867 (inactive),1.26,7870,9080,0.15 (inactive),-0.382,-0.44 (inactive)
O=C(O)c1ccccc1C(=O)O,0.874 (inactive),0.755,8620,9850,-0.0339 (inactive),-0.338,0.455 (inactive)
O=C(O)CSc1nc(-c2cccc(Cl)c2)no1,0.912 (inactive),0.254,8810,9660,0.659 (inactive),-0.279,0.49 (inactive)
O=C1CN(C(=O)c2ccncc2)CCN1Cc1ccc2c(c1)OCO2,0.914 (inactive),1.59,9040,9890,-0.12 (inactive),-0.568,-0.52 (inactive)
COc1cccc2c(=O)n(Cc3ccc4nonc4c3)cnc12,0.912 (inactive),1.93,8180,8980,0.215 (inactive),-0.341,-0.545 (inactive)
CC(C)(C)Nc1nc(N)c(C(=O)c2ccccc2)s1,0.899 (inactive),0.5,6780,7540,3.13 (active),0.287,0.55 (inactive)
CS(=O)(=O)c1ccc(C(=N)N)cc1,0.887 (inactive),0.391,8670,9770,0.807 (inactive),-0.298,0.2 (inactive)
CCn1ccnc1CN(C)C(=O)c1cc(-c2cnc(N)nc2)nc2c(C)cccc12,0.899 (inactive),1.48,8320,9260,-1.11 (inactive),1.17,1.16 (inactive)
Cn1nc(NC(=O)Cn2ccc(-c3ccco3)n2)c2ccccc21,0.861 (inactive),2.39,7120,8270,1.07 (inactive),0.074,0.205 (inactive)
CC(C)n1cc(-c2cc(C(=O)N(C)Cc3cccnc3)c3ccc(F)cc3n2)cn1,0.916 (inactive),1.28,9850,10700,-0.603 (inactive),1.43,-0.355 (inactive)
CC1(C)CC(=O)c2c(N)ncnc2C1,0.894 (inactive),0.392,9160,10200,0.568 (inactive),-0.422,0.725 (inactive)
O=C1CN(c2ccc(C(F)(F)F)cn2)CCN1Cc1ccc2c(c1)OCO2,0.887 (inactive),1.52,8410,9480,0.169 (inactive),-0.106,2.96 (active)
COc1cc2c(cc1-c1nnc3ccccn13)OCO2,0.908 (inactive),2.79,8030,8840,0.597 (inactive),-0.284,-0.465 (inactive)

SMILES,"fold change [1, 4]","fold change [1, 5]","cell count [1, 6]","cell count [1, 7]","z-score [2, 8]","z-score [2, 9]",z-score [3]
Cc1ccc2c(C(=O)N(C)C(C)C)cc(-c3cnc(C(C)C)nc3)nc2c1,0.942 (inactive),1.5,7480,7940,0.549 (inactive),0.778,-0.485 (inactive)
Cn1c(=O)c(O)c(O)c2ccccc21,0.815 (inactive),0.99,4980,6110,-0.227 (inactive),-0.541,-2.27 (inactive)
Cn1cc(/C=C/C(=O)N2CCc3[nH]nc(-c4ccccc4F)c3C2)cn1,0.865 (inactive),2.04,7720,8920,-0.472 (inactive),-0.29,-0.48 (inactive)
O=c1c(-c2ccc(O)cc2)coc2cc(OC3OC(CO)C(O)C(O)C3O)ccc12 (configuration not stated),1.06 (inactive),0.687,5800,5490,0.694 (inactive),-0.345,0.515 (inactive)
CS(=O)(=O)Nc1ccc(C(=O)O)cc1,0.918 (inactive),0.714,8860,9650,0.13 (inactive),-0.244,0.365 (inactive)
CNC(=O)c1cc(Oc2ccc3nc(Nc4ccc(Cl)c(C(F)(F)F)c4)[nH]c3c2)ccn1,0.938 (inactive),0.861,2770,2950,1.25 (inactive),-0.647,-2.66 (inactive)
CCOc1ccccc1-c1ncnc2sc(C)c(C)c12,0.89 (inactive),1.57,6100,6860,-0.535 (inactive),0.672,0.07 (inactive)
CC(C)C(=O)N1CCC(CNC(=O)c2ccno2)CC1,0.927 (inactive),0.833,9650,10400,0.208 (inactive),0.293,-0.57 (inactive)
CC[C@H](C)C(=O)O[C@H]1C[C@H](O)C=C2C=C[C@H](C)[C@H](CC[C@@H]3C[C@@H](O)CC(=O)O3)[C@H]21,0.872 (inactive),2.14,9300,10700,0.0534 (inactive),-0.0126,0.555 (inactive)
OCC(O)COc1ccc(Cl)cc1 (configuration not stated),0.886 (inactive),0.44,8700,9820,0.325 (inactive),0.457,0.62 (inactive)
O=C(C=Cc1ccc(O)c(O)c1)NCCc1ccc(O)cc1,0.861 (inactive),0.612,8240,9580,-0.586 (inactive),-0.131,0.38 (inactive)
Cc1sc2ncnc(-c3cccc4cccnc34)c2c1C,0.871 (inactive),1.66,8110,9310,-0.544 (inactive),-0.845,0.64 (inactive)
CC1OC(OCC2OC(Oc3c(-c4ccc(O)c(O)c4)oc4cc(O)cc(O)c4c3=O)C(O)C(O)C2O)C(O)C(O)C1O (configuration not stated),0.944 (inactive) and 0.91 (inactive),1.42 and 0.851,10400 and 8400,11000 and 9230,-0.328 (inactive),-0.0914,0.225 (inactive)
NCC(=O)Nc1ccc(OCc2ccccc2)cc1,0.851 (inactive),0.248,8020,9430,1.42 (inactive),-0.396,-1.35 (inactive)
Cc1ccc(C(=O)N2CCC(Cc3ccccc3)CC2)cc1,0.922 (inactive),1.12,7870,8540,-0.903 (inactive),0.658,-0.71 (inactive)
c1ccc2c(c1)OCC(CNc1ncnc3nc[nH]c13)O2 (configuration not stated),0.786 (inactive),0.972,6310,8020,-0.539 (inactive),0.778,-0.485 (inactive)
COc1ncccc1-c1cnn(CC(=O)Nc2cc(-c3ccccn3)nn2C)c1,0.961 (inactive),0.557,9520,9900,-0.417 (inactive),0.201,-0.56 (inactive)
Cc1ccc(-c2ncnc3scc(C)c23)c2cccnc12,0.907 (inactive),1.31,8040,8860,-0.0169 (inactive),-0.263,-0.425 (inactive)
OC1(CNc2ncnc3nc[nH]c23)C2CC3CC(C2)CC1C3 (configuration not stated),0.887 (inactive),0.873,8560,9650,-0.357 (inactive),-0.0569,-0.575 (inactive)
Nc1nc(-c2ccc(O)cc2)cs1,0.871 (inactive),0.369,7600,8730,-0.885 (inactive),0.17,0.145 (inactive)
NC1=NC(=O)C(=Cc2ccc(-c3ccc(C(=O)O)cc3)o2)S1,0.91 (inactive),0.479,8530,9370,0.721 (inactive),-0.231,0.485 (inactive)
O=c1[nH]cnc2sc3c(c12)CCCC3,0.885 (inactive),0.876,8460,9560,-0.212 (inactive),0.0845,0.635 (inactive)
CCN(CC)C(=O)[C@]1(c2ccccc2)CC1CN (some centres not stated),0.994 (inactive) and 0.915 (inactive),2.55 and 0.784,10600 and 8120,10700 and 8880,-0.247 (inactive),-0.165,0.315 (inactive)
